{"source": "PubChem BioAssay (Tox21)", "note": "“And” between values parts separate entries of the source, which are not always exact repeats. Equal entries are not always repeated. Records with an inconclusive call do not appear. Entries that show only a call come without a potency. A structure can be active in one record and inactive in another. The source made the active and inactive calls. The call rests on the fitted dose curve. Potency means the concentration at half of the fitted maximal effect.", "data": [{"target": "Acetylcholinesterase (Homo sapiens) (UniProt P22303)", "sequence (P22303 whole entry, looked up)": "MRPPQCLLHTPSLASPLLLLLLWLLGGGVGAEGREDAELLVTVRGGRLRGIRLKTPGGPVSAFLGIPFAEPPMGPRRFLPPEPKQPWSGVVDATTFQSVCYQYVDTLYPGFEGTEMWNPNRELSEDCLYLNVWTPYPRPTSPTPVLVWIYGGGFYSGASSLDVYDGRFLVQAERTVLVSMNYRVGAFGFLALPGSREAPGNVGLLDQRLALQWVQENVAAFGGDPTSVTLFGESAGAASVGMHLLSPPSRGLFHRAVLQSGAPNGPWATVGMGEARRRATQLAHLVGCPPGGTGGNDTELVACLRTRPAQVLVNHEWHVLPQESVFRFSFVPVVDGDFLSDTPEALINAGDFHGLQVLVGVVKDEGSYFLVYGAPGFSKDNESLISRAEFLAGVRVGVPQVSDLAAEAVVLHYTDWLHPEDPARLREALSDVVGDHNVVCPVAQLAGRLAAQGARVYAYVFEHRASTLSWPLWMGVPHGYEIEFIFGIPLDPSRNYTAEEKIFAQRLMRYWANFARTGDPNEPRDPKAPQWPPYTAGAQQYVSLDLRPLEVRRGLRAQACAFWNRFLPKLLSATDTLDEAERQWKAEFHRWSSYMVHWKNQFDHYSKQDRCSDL", "assay": "Acetylcholinesterase (AChE) small molecule antagonists: fluorescence cell-based qHTS assay (AID 1347398); further: nearly all actives have a fitted effect of over 50% in size", "conditions": "SH-SY5Y cells; Potency: AChE activity; series mostly up to 115 µM", "in_short": "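Cells (SH-SY5Y) attached overnight, were dosed with compound or DMSO vehicle for 30 min at 37 C, and then incubated 40 min at room temperature with acetylthiocholine and Thiolite Green; green fluorescence indexed AChE activity.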", "values": [{"smiles": "CNC(=O)CSP(=S)(OC)OC", "Potency": "inactive"}, {"smiles": "O=C(O)c1nn(Cc2ccc(Cl)cc2Cl)c2ccccc12", "Potency": "inactive"}, {"smiles": "C=CC(Cl)CCl", "note": "(configuration not stated)", "Potency": "inactive"}, {"smiles": "C=CC(=O)OCC(CC)(COC(=O)C=C)COC(=O)C=C", "Potency": "inactive"}, {"smiles": "CCCCC(C#N)(Cn1cncn1)c1ccc(Cl)cc1", "note": "(configuration not stated)", "Potency": "inactive"}, {"smiles": "CC(C)(O)C#N", "Potency": "inactive"}, {"smiles": "COc1ccc(O)c(C(C)(C)C)c1", "Potency": "inactive"}, {"smiles": "Brc1ccc(Br)cc1", "Potency": "inactive"}, {"smiles": "CCCCOC(=O)COC(=O)c1ccccc1C(=O)OCCCC", "Potency": "inactive"}, {"smiles": "CC(C)(c1ccccc1)c1ccc(O)c(C(C)(C)c2ccccc2)c1", "Potency": "inactive"}, {"smiles": "c1ccc(C2CO2)cc1", "note": "(configuration not stated)", "Potency": "inactive"}, {"smiles": "COc1ccc(C=O)cc1OC", "Potency": "inactive"}, {"smiles": "CCOS(=O)(=O)OCC", "Potency": "inactive"}, {"smiles": "ClCC(Cl)CCl", "Potency": "inactive"}, {"smiles": "O=NN(c1ccccc1)c1ccccc1", "Potency": "inactive"}, {"smiles": "CCC[CH2][Sn]([Cl])([CH2]CCC)[CH2]CCC", "Potency": "inactive"}, {"smiles": "COP(=O)(NC(C)=O)SC", "note": "(configuration not stated)", "Potency": "inactive"}, {"smiles": "CSc1nc(NC(C)C)nc(NC(C)C)n1", "Potency": "inactive"}, {"smiles": "CC(C)COC(=O)c1ccccc1C(=O)OCC(C)C", "Potency": "inactive"}, {"smiles": "CN(C)c1ccccc1", "Potency": "inactive"}, {"smiles": "CCOP(=S)(OCC)OP(=S)(OCC)OCC", "Potency": "10.3 µM (active) and 11.2 µM (active)"}, {"smiles": "CCOP(=O)(OCC)OCC", "Potency": "inactive"}, {"smiles": "CCCCCCCC[N+](C)(CCCCCCCC)CCCCCCCC", "Potency": "63.2 µM (active) and inactive and 79.6 µM (active)"}, {"smiles": "CC1(C)C(C(=O)OC(C#N)c2cccc(Oc3ccccc3)c2)C1(C)C", "note": "(configuration not stated)", "Potency": "inactive"}]}, {"target": "Acetylcholinesterase (Homo sapiens) (UniProt P22303)", "assay": "Acetylcholinesterase (AChE) small molecule antagonists: enzyme-based qHTS assay with human liver microsomes (AID 1347399); further: nearly all actives have a fitted effect of over 60% in size", "conditions": "Potency: qHTS inhibition; series mostly up to 115 µM", "in_short": "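Recombinant human AChE (50 mU/mL in the enzyme mix) and human liver microsomes (0.25 mg/mL final) were preincubated with compound and NADPH (0.25 mg/mL final) for 30 min at 37 C. Acetylthiocholine/DTNB was then added; thiocholine was read colorimetrically after 10 min at room temperature.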", "values": [{"smiles": "CNC(=O)CSP(=S)(OC)OC", "Potency": "inactive"}, {"smiles": "CCCCOCCOC(C)=O", "Potency": "inactive"}, {"smiles": "CC(C)(C#N)N=NC(C)(C)C#N", "Potency": "inactive"}, {"smiles": "O=C(O)c1nn(Cc2ccc(Cl)cc2Cl)c2ccccc12", "Potency": "inactive"}, {"smiles": "CC1CC(=O)O1", "note": "(configuration not stated)", "Potency": "inactive"}, {"smiles": "C=CC(Cl)CCl", "note": "(configuration not stated)", "Potency": "inactive"}, {"smiles": "C=CC(=O)OCC(CC)(COC(=O)C=C)COC(=O)C=C", "Potency": "inactive"}, {"smiles": "CCCCC(C#N)(Cn1cncn1)c1ccc(Cl)cc1", "note": "(configuration not stated)", "Potency": "inactive"}, {"smiles": "Oc1ccc(Cl)cc1Cl", "Potency": "inactive"}, {"smiles": "CC(C)(O)C#N", "Potency": "inactive"}, {"smiles": "O=NN1CCOCC1", "Potency": "inactive"}, {"smiles": "CCOC(=O)c1ccccc1N", "Potency": "inactive"}, {"smiles": "COc1ccc(O)c(C(C)(C)C)c1", "Potency": "inactive"}, {"smiles": "CCNc1nc(Cl)nc(NC(C)(C)C#N)n1", "Potency": "inactive"}, {"smiles": "Brc1ccc(Br)cc1", "Potency": "inactive"}, {"smiles": "CCC/C=N/O", "Potency": "inactive"}, {"smiles": "CCCCOC(=O)COC(=O)c1ccccc1C(=O)OCCCC", "Potency": "inactive"}, {"smiles": "Nc1ncn[nH]1", "Potency": "inactive"}, {"smiles": "CC(C)(c1ccccc1)c1ccc(O)c(C(C)(C)c2ccccc2)c1", "Potency": "inactive"}, {"smiles": "c1ccc(C2CO2)cc1", "note": "(configuration not stated)", "Potency": "inactive"}, {"smiles": "Clc1ccc(C(Cl)(Cl)Cl)cc1", "Potency": "inactive"}, {"smiles": "COc1ccc(C=O)cc1OC", "Potency": "inactive"}, {"smiles": "CCOS(=O)(=O)OCC", "Potency": "inactive"}, {"smiles": "ClCC(Cl)CCl", "Potency": "inactive"}, {"smiles": "O=NN(c1ccccc1)c1ccccc1", "Potency": "inactive"}, {"smiles": "CCC[CH2][Sn]([Cl])([CH2]CCC)[CH2]CCC", "Potency": "inactive"}, {"smiles": "Clc1cccc(C(Cl)(Cl)Cl)n1", "Potency": "inactive"}, {"smiles": "COP(=O)(NC(C)=O)SC", "note": "(configuration not stated)", "Potency": "inactive"}, {"smiles": "CSc1nc(NC(C)C)nc(NC(C)C)n1", "Potency": "inactive"}, {"smiles": "CC(C)COC(=O)c1ccccc1C(=O)OCC(C)C", "Potency": "inactive"}, {"smiles": "CN(C)c1ccccc1", "Potency": "inactive"}, {"smiles": "CCOP(=S)(OCC)OP(=S)(OCC)OCC", "Potency": "36.5 µM (active) and 20 µM (active)"}, {"smiles": "CCOP(=O)(OCC)OCC", "Potency": "inactive"}, {"smiles": "[CH3][Sn]([Cl])([Cl])[Cl]", "Potency": "inactive"}, {"smiles": "ClCc1ccccn1", "Potency": "inactive"}, {"smiles": "CCCCCCCC[N+](C)(CCCCCCCC)CCCCCCCC", "Potency": "inactive"}, {"smiles": "CC1(C)C(C(=O)OC(C#N)c2cccc(Oc3ccccc3)c2)C1(C)C", "note": "(configuration not stated)", "Potency": "inactive"}, {"smiles": "CCOP(=S)(OCC)SCSC(C)(C)C", "Potency": "40.2 µM (active) and 56.4 µM (active)"}]}]}
